Laboratory results reported in PubChem BioAssay (EPA / NIEHS).
Several values for one entry are separate records, joined by “and”; a condition that tells them apart may be missing. Identical values can stand only once. Results filed as inconclusive are left out. Activity calls are given as the source filed them. How the source made its calls: active means hit-call score of the fitted dose curve at least 0.9, where 1 is the maximum; inconclusive means response in the unintended direction; inactive means score below 0.9.

Key:
[1] = ATG_XTT_Cytotoxicity: Cytotoxicity Assessment in the Attagene TRANS-FACTORIAL HepG2 Assay (AID 2283584);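 on AC50: cells exposed to compound for 24 h before reading; active means loss of viability signal versus DMSO baseline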
Method in brief: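 Cells: human HepG2, transiently transfected with MRTU reporter constructs. Exposure 24 h. Readout: XTT, cell number. Baseline/neg ctrl DMSO; loss-of-signal scored.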

[2] = TOX21_p53_BLA_p2_viability: Viability Assessment in the Tox21 HCT-116 p53 Agonism Beta-lactamase Assay, Phase 2 (AID 2283591);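 further: compound exposure lasted 16 h at 37 °C; actives lower the ATP signal meaning cytotoxicity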
Method in brief: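 Cytotoxicity readout: CellTiter-Glo ATP luminescence, 30 min at room temperature, after the beta-lactamase read. Cells were HCT116 exposed 16 h at 37C to compounds pin-transferred at 217-fold dilution from DMSO stocks.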

[3] = molecular target: Cellular tumor antigen p53 (Homo sapiens) (UniProt P04637); assay: TOX21_p53_BLA_p2_ratio: Tox21 HCT-116 p53 Agonism Beta-lactamase Assay, Ratio, Phase 2 (AID 2283592)
Method in brief: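 Plated HCT116 p53-bla cells (4000/well) received compound after 5 h, then 16 h at 37C/5% CO2. CCF4-AM added, 2 h RT. Ratio of 460 to 530 nm emission taken as the p53 reporter signal.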

[4] = TOX21_p53_BLA_p3_viability: Viability Assessment in the Tox21 HCT-116 p53 Agonism Beta-lactamase Assay, Phase 3 (AID 2283593);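 further: cells exposed to compound for 16 h before reading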
Method in brief: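 Cellular ATP was quantified by CellTiter-Glo luminescence, read after 30 min at room temperature. Beforehand, HCT116 cells (4000/well) received compound 5 h post-seeding, 217-fold diluted from DMSO, then incubated 16 h at 37C.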

[5] = molecular target: Cellular tumor antigen p53 (Homo sapiens) (UniProt P04637); assay: TOX21_p53_BLA_p3_ratio: Tox21 HCT-116 p53 Agonism Beta-lactamase Assay, Ratio, Phase 3 (AID 2283596)
Method in brief: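 Cells were seeded at 4000/well, rested 5 h at 37C, then dosed with DMSO compound solutions (217-fold dilution) for 16 h. CCF4-AM substrate was loaded for 2 h at room temperature, and the 460/530 nm emission ratio was fitted for gain of signal versus DMSO.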

[6] = TOX21_p53_BLA_p4_viability: Viability Assessment in the Tox21 HCT-116 p53 Agonism Beta-lactamase Assay, Phase 4 (AID 2283597);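 further: hits lower the luminescence signal meaning cytotoxicity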
Method in brief: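 Readout: ATP luminescence (CellTiter-Glo), measured 30 min after reagent addition at RT. The reagent followed a 2 h CCF4-AM incubation, and the cells had been exposed to compound for 16 h at 37C.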

[7] = molecular target: Cellular tumor antigen p53 (Homo sapiens) (UniProt P04637); assay: TOX21_p53_BLA_p5_ratio: Tox21 HCT-116 p53 Agonism Beta-lactamase Assay, Ratio, Phase 5 (AID 2283599)
Method in brief: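 Beta-lactamase reporter ratio (blue 460 nm over green 530 nm, 405 nm excitation) after 2 h CCF4-AM loading, in HCT-116 cells exposed 16 h at 37 C to compounds pinned at 217-fold dilution. Increases relative to DMSO baseline scored.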

[8] = TOX21_p53_BLA_p5_viability: Viability Assessment in the Tox21 HCT-116 p53 Agonism Beta-lactamase Assay, Phase 5 (AID 2283600)
Method in brief: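 Workflow: seed 4000 cells per well, wait 5 h, add compounds (DMSO, 217-fold dilution), incubate 16 h, load CCF4-AM 2 h, add CellTiter-Glo, read luminescence after 30 min.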

[9] = molecular target: Cellular tumor antigen p53 (Homo sapiens) (UniProt P04637); assay: TOX21_p53_BLA_p4_ratio: Tox21 HCT-116 p53 Agonism Beta-lactamase Assay, Ratio, Phase 4 (AID 2283601)
Method in brief: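 Signal is the blue/green (460nm/530nm) ratio of cleaved versus uncleaved CCF4-AM substrate, read after 2 h substrate loading. Cells were HCT116 carrying the p53-responsive beta-lactamase reporter, dosed 16 h at 37C, 5% CO2; CellTiter-Glo measured in parallel.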

Measured: AC50

Chain of Cellular tumor antigen p53 (Homo sapiens) (P04637 whole entry, looked up): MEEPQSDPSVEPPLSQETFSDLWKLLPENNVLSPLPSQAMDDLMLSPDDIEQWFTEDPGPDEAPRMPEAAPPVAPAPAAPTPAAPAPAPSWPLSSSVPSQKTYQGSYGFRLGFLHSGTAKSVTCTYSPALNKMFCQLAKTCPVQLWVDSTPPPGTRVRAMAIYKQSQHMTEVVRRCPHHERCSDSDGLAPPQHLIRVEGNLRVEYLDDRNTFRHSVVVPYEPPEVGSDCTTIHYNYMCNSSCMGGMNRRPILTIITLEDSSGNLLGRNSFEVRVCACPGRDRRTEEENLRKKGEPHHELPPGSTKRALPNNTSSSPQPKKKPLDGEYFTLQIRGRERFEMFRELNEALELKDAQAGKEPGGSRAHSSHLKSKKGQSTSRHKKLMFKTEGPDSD

CCCC1O[C@@H]2C[C@H]3[C@@H]4CCC5=CC(=O)C=C[C@]5(C)[C@H]4[C@@H](O)C[C@]3(C)[C@]2(C(=O)CO)O1 (some centres undefined)
inactive: all assays above

CCC1(c2ccccc2)C(=O)NCNC1=O
not listed: [7]
inactive: all other assays above

O=c1[nH]c(=O)c2cn[nH]c2[nH]1
not listed: [6]
inactive: all other assays above

CC(=O)c1c(C)c([N+](=O)[O-])c(C(C)(C)C)c([N+](=O)[O-])c1C
not listed: [5]
inactive: all other assays above

CCOC(=O)c1ccc(N)cc1
not listed: [6] | [8]
inactive: all other assays above

CC1(C)O[C@@H]2[C@@H](CO[C@@]3(COS(N)(=O)=O)OC(C)(C)O[C@@H]23)O1
not listed: [7]
inactive: all other assays above

NC(=S)NNC(N)=S
inactive: all assays above

OCCCCC(O)CO (centres undefined)
inactive: all assays above

COc1cc([C@@H]2c3cc4c(cc3[C@@H](O[C@@H]3O[C@@H]5CO[C@@H](C)O[C@H]5[C@H](O)[C@H]3O)[C@H]3COC(=O)[C@H]23)OCO4)cc(OC)c1O
active: [3] 1.36 µM and 3.57 µM | [5] 852 nM and 3.18 µM | [7] 2.56 µM and 4.83 µM | [9] 6.18 µM and 1.98 µM
inactive: all other assays above

CCC(C)=O
inactive: [1] | [2] | [3] | [4] | [6]

[Cl][Au]([Cl])[Cl]
inactive: [1] | [7] | [8]
active: [2] 45.6 µM | [3] 74.1 µM | [4] 75.1 µM | [6] 70.7 µM | [9] 37.8 µM

Cc1c(OCC(F)(F)F)ccnc1CS(=O)c1nc2ccccc2[nH]1 (centres undefined)
inactive: all assays above

CC(=O)O[C@@H]1CC2CCC1(C)C2(C)C (some centres undefined)
not listed: [6]
inactive: all other assays above

CCCCCC(=O)CC
not listed: [6]
inactive: all other assays above

CC(=O)CC(=O)Nc1ccc(C)cc1C
not listed: [7] | [9]
inactive: all other assays above

CCOc1ccc(NC(=O)CC(C)O)cc1 (centres undefined)
inactive: all assays above

[O-]n1ccccc1=S.[O-]n1ccccc1=S.[Zn+2]
active: [1] 2.87 µM | [2] 14.3 µM [middle of 4 runs] | [3] 33.8 µM [middle of 4 runs] | [4] 20.3 µM [middle of 4 runs] | [5] 35.7 µM [middle of 4 runs] | [6] 15.4 µM [middle of 4 runs] | [7] 24.8 µM [middle of 4 runs] | [8] 19.1 µM [middle of 4 runs] | [9] 21.1 µM [middle of 4 runs]

OCc1cccc(Oc2ccccc2)c1
inactive: all assays above

O=C1c2ccccc2C(=O)c2c(O)ccc(O)c21
inactive: all assays above

Nc1ccc(N)c2c1C(=O)c1ccccc1C2=O
active: [3] 7.9 µM | [9] 13 µM
inactive: all other assays above

CC(=O)c1ccccn1
not listed: [4] | [9]
inactive: all other assays above

CC=CC=CCOC(=O)C(C)C
inactive: [1] | [2] | [4] | [5] | [6]

CCOC(=O)CCc1ccccc1
inactive: [1] | [2] | [3] | [4] | [8]

C[C@H](CCC(=O)NCC(=O)O)[C@H]1CC[C@H]2[C@@H]3[C@H](O)C[C@@H]4C[C@H](O)CC[C@]4(C)[C@H]3C[C@H](O)[C@]12C
not listed: [3] | [4]
inactive: all other assays above
